GLP1R inv ag = acts as inverse agonist at human GLP-1 receptor | HEK293 GLP-1R CRE-luciferase, luminescence, 24 h; GLP-1R form is constitutively active | 1.6% of 410,000 active | AID 624417 | P43220 | Potency, µM (highest dose often 38.3 µM), for the others: at the highest dose activity change, negative = inhibition, hits mostly inhibitors; also: potency is read from the fitted curve at half-maximal effect; % is scaled to controls: 0 for no effect and ±100 for the full control effect; nearly all actives have a fitted effect of over 55% in size
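Constitutively active GLP-1R drives a cAMP-responsive luciferase in stably transfected HEK293 cells; test compounds are added after overnight (12 h) attachment and left 24 hr, and signal loss in luminescence marks inhibition.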
GLP-1R agonist = GLP-1 receptor (human) agonism; HEK293 GLP-1R CRE-luciferase, luminescence, 4-6 h; cells express a hypersensitive GLP-1R form; Potency, µM (highest dose often 45.6 µM), inactives show top-dose activation, most hits filed as activators; 0.007% of 380,000 active; AID 624172; also: potency is read from the fitted curve at half-maximal effect; % of control where 0% means no effect
DRD3 antagonist = blocks the human D3 dopamine receptor | D3R cells, DiscoveRx beta-arrestin luminescence, antagonist mode; stronger effect = lower value | AID 652054 | 2.5% of 360,000 active | max response, negative = inhibition, %; in the data active = max response below about -50%; inconclusive = no clear call, values can overlap the other calls; also: % is scaled to controls: 0 for no effect and ±100 for the full control effect
Target sequence (P35462 whole entry, looked up): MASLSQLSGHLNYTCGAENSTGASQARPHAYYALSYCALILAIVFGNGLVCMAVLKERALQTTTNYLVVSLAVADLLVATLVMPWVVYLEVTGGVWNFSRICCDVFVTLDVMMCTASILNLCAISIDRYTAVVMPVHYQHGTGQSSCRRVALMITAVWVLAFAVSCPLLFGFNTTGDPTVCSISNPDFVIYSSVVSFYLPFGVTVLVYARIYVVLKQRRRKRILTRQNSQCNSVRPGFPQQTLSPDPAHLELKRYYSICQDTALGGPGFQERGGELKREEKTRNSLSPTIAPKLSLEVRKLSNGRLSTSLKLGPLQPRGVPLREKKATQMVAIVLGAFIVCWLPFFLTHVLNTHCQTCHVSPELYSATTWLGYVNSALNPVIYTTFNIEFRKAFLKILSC
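Cells plated overnight at 1500 cells/well, then exposed to library compounds with dopamine controls for 90 minutes at 37 degrees C. DiscoveRx reagent added for 30–60 minutes at room temperature; luminescence read, quantitative HTS format.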
D3 ag = D3 dopamine receptor (human) agonism; D3R DiscoveRx beta-arrestin cells, luminescence, 90 min; max activation, %; P35462; AID 652048; 0.58% of 410,000 active; in the data active = max activation above about 30%; also: 0% is about no effect
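Agonist-mode cell screen: cells plated at 1500/well and incubated overnight at 37 °C, then exposed to library compounds for 90 min at 37 °C. Detection reagent was added for 30–60 min at room temperature, and luminescence was read.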
* hit, by the source's call; ? = inconclusive; nt = no result shown; ! = not confirmed by another sample; [ ] = another dose, or the depositor's remark. Sampled rows, rich in hits. Any-hit rate of the full collection: about 4.3%. Unless noted, calls follow the shape of the dose curve; as a rule, active = well fitted curve in the direction sought with a large enough effect; inconclusive = small, poorly fitted or top-dose-only effect, or another doubt; inactive = no such curve, though single readings can be large; an effect the other way counts as inactive or inconclusive.

SMILES	GLP1R inv ag	GLP-1R agonist	DRD3 antagonist	D3 ag
CCN(CC)CCNC(=O)c1ccc(N2CCCCC2)c(NS(=O)(=O)c2ccc(C)cc2)c1	?	6%	-82*	-13
COc1cccc(NC(=O)Cn2nc(-c3ccncc3)ccc2=O)c1	4%	nt	nt	1
Cn1ccnc1Sc1cc(NCCCO)c([N+](=O)[O-])c2nonc12	-2%[7.66 µM]	-1%	-112*	-20
O=[N+]([O-])c1ccc(/C=N/Nc2ccc3ccccc3c2)o1	?	-3%	-89*	-19
CCCOC(=O)c1c(NC(=O)C2c3ccccc3Oc3ccccc32)sc2c1CCCC2	3%	nt	nt	-11
C=C(C)COc1ccc(-c2ncnc(C(F)(F)F)c2-c2ccccc2)c(O)c1	2.8µM*	13%	24	11
COc1ccc(C2/C=C\CN(C(=O)C3CCCC3)CC(=O)N2Cc2ccc(F)cc2)cc1 (stereo not given)	-13%	-3%	-15	-22
O=C(CCN1CCN(c2ccccc2)CC1)Nc1ccccc1F	-17%	0%	?	34*
CCOC(=O)COc1ccccc1/C=C\[N+](=O)[O-]	17%	-40%	-103*	-12
O=S(=O)(Nc1cccnc1)c1cccc(C(F)(F)F)c1	1%	-3%	-12	-9
CC(C)NCC(O)Cn1c2c(c3ccccc31)CCc1c-2cnn1-c1ccccc1 (stereo not given)	10µM*	-36%	9	0
Cn1cnc2c(F)c(Nc3ccc(Br)cc3Cl)c(C(=O)NOCCO)cc21	nt	-4%	nt	3
C=CCC[C@@H](Cc1ccc(F)cc1)C(=O)OC[C@@H](NC(=O)[C@@H](CC=C)CC(=O)N[C@@H](CO)Cc1ccccc1)C(C)(C)C	10µM*	-2%	-22	-4
CCOc1ccccc1CNCCN1CCOCC1	7%	-8%	-13	-7
Cc1c(C(=O)NCc2ccc(F)cc2)c(-c2ccccc2)nn1-c1ccccc1	5µM*	5%	42	7
CCN(CC)CCOc1ccc(/C(=C(/Cl)c2ccccc2)c2ccccc2)cc1	11µM*	10%	-66*!	nt
CC(=O)Nc1nonc1-c1nnc(SCC(=O)Nc2ccccc2Cl)n1C	11%	nt	nt	6
Cc1ccc(CNC(=O)c2ccc(N3CCC4(CC3)CC(c3ccccc3)=NO4)c([N+](=O)[O-])c2)cc1	-31%	-2%	-61*	-5
CC(=O)c1ccc(S(=O)(=O)N2CCn3cccc3C2c2ccccc2F)cc1 (stereo not given)	-13%	nt	nt	2
O=C(NC(NC(=S)Nc1ccc(Cl)cc1)C(Cl)(Cl)Cl)c1ccco1 (stereo not given)	3.5µM*	-2%	-2	-13
COC(=O)c1cc(Cl)c(NC(=O)c2cc(OC)c(OC)c(OC)c2)cc1OC	17%	-11%	33	41*
CC(C)C(NS(=O)(=O)c1ccc2c(c1)oc(=O)n2C)C(=O)NCCc1ccccc1 (stereo not given)	11%	nt	nt	6
COc1ccc(-c2nsc(NC(=O)c3cccc(OC)c3)n2)cc1	-22%	nt	nt	11
CC(C)(C)Cc1c(-c2ccc(F)cc2)nc2ccc(Cl)cn12	5.6µM*	-5%	-4	-6
COc1ccc(NC(=O)CN(C)C(=O)/C=C/c2cn(-c3ccccc3)nc2-c2ccc(C)cc2)cc1	?	-19%	-55*	-2
SMILES	GLP1R inv ag	GLP-1R agonist	DRD3 antagonist	D3 ag
CN(C)c1ccc(-c2noc(C3CC(=O)N(c4ccc5c(c4)OCCO5)C3)n2)cc1 (stereo not given)	13%	nt	nt	-4
COC(=O)C1=C(C(=O)c2ccccc2)C(c2cccs2)n2nnnc2N1 (stereo not given)	7%	6%	-60*	0
Cc1ccc(S(=O)(=O)C/N=C(/NC(=S)N(c2ccccc2)c2ccccc2)c2ccccc2)cc1	-14%	4%	-56*	-14
C=CCNC(=O)c1cc(-c2ccccc2)sc1N	11%	nt	-9	-2
Cc1ccccc1Cc1c(C)nc2c(C(=O)NCc3ccc4c(c3)OCO4)cnn2c1C	0%	-7%	-81*	-22
CCN(CC)C(=O)c1n[nH]c(=O)c2ccccc12	-1%	6%	-96*	5
Cc1ccc2onc(CNC(=O)N3CCN(c4cc(Cl)ccc4C)CC3)c2c1	?	nt	nt	1
